# According to the supplement of paper PMC6555819:
# Legend:
# Assay in all cases: PBM binding z-score (relative to random genomic background probes); higher = stronger binding; sequences stand for … in GC…GCGATTGACAGCGTAGAATGAAGG
# [1] = tested on: FXR:RXRa (NR concentration 270 nM, RXRa partner concentration 90 nM)
# Summary of the method: (§1)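 On custom Agilent 4×180K arrays, double-stranded probes with 34-nt variable regions carried direct-repeat seeds, single-nucleotide variants, half-site ablations or random human genomic background. Ligand-free nuclear receptor dimers were applied for 1 h, and binding was read with antibodies against each partner (one per run). Binding z-scores come from regression-normalized fluorescence, with the random background probes as reference.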
# [2] = tested on: LXRa:RXRa (NR concentration 270 nM, RXRa partner concentration 90 nM)
# Summary of the method: as §1
# [3] = tested on: LXRa homodimer (NR concentration 270 nM)
# Summary of the method: as §1
# [4] = tested on: LXRb:RXRa (NR concentration 270 nM, RXRa partner concentration 90 nM)
# Summary of the method: as §1
# [5] = tested on: LXRb homodimer (NR concentration 270 nM)
# Summary of the method: as §1
# [6] = tested on: PPARa:RXRa (NR concentration 270 nM, RXRa partner concentration 90 nM)
# Summary of the method: as §1
# [7] = tested on: PPARg:RXRa (NR concentration 180 nM, RXRa partner concentration 90 nM)
# Summary of the method: as §1
# [8] = tested on: PPARg:RXRa 270nM:90nM, anti-RXR (NR concentration 270 nM, RXRa partner concentration 90 nM)
# Summary of the method: as §1
# [9] = tested on: PPARg:RXRa 30nM:10nM, anti-RXR (NR concentration 30 nM, RXRa partner concentration 10 nM)
# Summary of the method: as §1
# [10] = tested on: PPARg:RXRa 90nM:30nM, anti-RXR (NR concentration 90 nM, RXRa partner concentration 30 nM)
# Summary of the method: as §1
Sequence,PBM binding z-score [1],PBM binding z-score [2],PBM binding z-score [3],PBM binding z-score [4],PBM binding z-score [5],PBM binding z-score [6],PBM binding z-score [7],PBM binding z-score [8],PBM binding z-score [9],PBM binding z-score [10]
CGTCAAAGTTCAAGTAAGGTAACGTAAAGCACGC,6.99,6.43,4.16,4.1,1.85,5.15,5.02,5.63,2.56,4.25
GCTACAGGGTCAAGGCCAGAGTACGCGTATTGAT,6.86,3.95,-0.363,3.53,-0.375,5.71,5.03,4.94,1.93,3.59
GGACCAAGGTGAATAGGTCGTTGATGAGTAGGCG,0.798,0.779,-0.0064,0.446,-0.809,2.28,1.47,1.59,0.243,0.903
GATACAGGGTCAGCTAGAGGCCAGAGAATGGAAA,4.74,2.83,-0.346,2.73,-0.535,4.65,3.8,3.53,1.08,2.59
TCTATTAGGTGAAGGGCAACCGACGAGTCCGTTT,0.937,1.07,0.449,0.669,0.667,2.44,4,5.18,4.86,5.44
TCTTGTATATCAGCAGGTTAAGAAAGCTGGCCAA,0.775,0.883,0.29,1.03,0.727,0.972,-0.165,1.63,3.19,2.42
TCATATAGTTAAAGGTGAAAGTCGAACGATATGA,0.692,1.27,-0.183,1.25,0.00404,2.69,2.49,3.41,3.96,3.79
TCATATAGGTAAACATGTGAAAGTCCGTAAGTTA,0.869,0.742,0.308,0.769,0.208,1.58,1.86,2.39,3.92,3.22
TCATATAGGTATATGCTAGGTGAAAGTCCGATCT,0.567,0.913,0.175,0.545,-0.249,0.818,0.703,1.78,3.31,2.54
CCTTATGGGTCACGAGGTTATAGCACGACGAGCG,6.1,3.8,0.305,3.32,-0.173,5.75,8.15,6.96,4.18,6.72
TCTTGTAGATGAAGCAGGTTAAGAAAGCCTGAGT,0.563,-0.122,-0.489,0.276,-0.649,0.511,-0.527,0.925,2.72,1.69
ACAGACAGGTGAGTGAAGGTAACACAGCTGGACG,0.433,0.227,-0.295,-0.073,-0.319,0.307,1.16,0.43,0.00598,0.0299
TCGAGTAGGTTACCAATGAGGCATTCAGCTTTCT,0.0141,0.677,-0.666,0.0718,-1.38,1,0.215,1.15,1.28,1.22
AGAATGAGGTTAAGATCAGGTAAACAGAATACAT,2.45,4,-0.00313,2.24,-0.136,3.9,2.61,2.31,0.859,1.75
AGAAAGAGGTTAAGATCAGGGAAACAGAATACAT,2.5,2.43,0.396,2.31,0.766,3.66,2.06,1.89,1.05,1.34
GCTAATTGGTCAGTAAAAGGTCACACACCGGTCG,3.55,4.31,5.15,4.41,1.19,4.8,3.38,4.52,2.45,3.96
CCTTACGGGTCACTCCAGGTTATAGAATCGGAGT,5.18,7.67,1.89,5.43,0.287,4.4,3.31,3.8,1.18,2.56
TTACCAAAGTGAAGGTCGTTGATCCCTCTGTAGA,2.06,2.07,-0.0239,1.33,-0.489,1.15,-0.21,0.882,0.58,0.768
AGTCAAAGTTCACTAGGTAACGTACGATTCAGCT,5.6,5.41,3.55,3.27,0.963,4.79,7.47,6.6,3.88,5.98
TCTTGTAGATCAGCAGGTTTAGAAAGCTGGCCAA,-0.241,-0.13,-0.52,0.0239,-0.59,0.117,-0.901,0.915,2.13,1.23
GGAACGAGGGCATGCGAGTTGATAGCATGGCGAT,0.758,0.468,-0.615,-0.143,-1.37,1.35,0.979,0.516,-0.248,0.117
GCTAGTTGGTCAGTAAAAGGTCTCACACCGGTCG,-0.182,-0.0505,-0.00726,-0.0991,-0.275,0.0782,0.203,0.834,-0.473,0.379
ATACCTAGGTGATCGTGAGGTCGTTGATACTAAC,1.53,1.12,0.563,1.35,0.0825,1.55,0.632,0.766,0.387,0.954
ATCTCTAGGTAAGACTCAGTCCAGTGAAGAACGC,0.392,0.554,-0.00583,-0.0175,0.668,-0.0468,0.17,0.258,0.405,0.142

Sequence,PBM binding z-score [1],PBM binding z-score [2],PBM binding z-score [3],PBM binding z-score [4],PBM binding z-score [5],PBM binding z-score [6],PBM binding z-score [7],PBM binding z-score [8],PBM binding z-score [9],PBM binding z-score [10]
ATCGAAAGGTCGAAGGTGAATATACCCACCCGAA,5.04,4.06,0.547,3.42,0.763,5.24,5.61,5.45,2.92,4.71
AGTCAAAGCTCACTAGGTAACGTAAGATTCAGCT,-0.693,-0.67,-0.464,-0.615,-0.437,0.637,0.855,0.165,0.0714,-0.118
GCGTGTAGATCAAGGTTAAGAAAGACTAAGCTAA,0.359,0.939,-0.369,0.539,-0.757,1.28,0.0821,0.373,-0.0969,0.289
CAAACTAGGTCACCGGAAGGTCAAAATCCGCATG,5.79,5.77,4.45,5.33,1.71,6.21,9.82,7.79,5.96,7.63
ACTAGCAGTCCAAGGGTCACTCAAGATTAGTCCG,2.25,2.99,0.313,2.87,-0.249,3.41,3.5,4.58,2.19,4.18
CCTATTAGTTGACCATAAGGTCAACCGAAGCTCG,4.88,4,3.35,3.83,1.73,4.06,1.48,3.02,1.42,2.61
CCTACTGGGCCAAGGTCGTTGATCAGTCAAAGCA,0.16,0.0412,-0.352,0.25,-0.992,1.56,1.7,2.33,0.177,1.6
ATATCTAGGTTAGCTGGGGTCATTCAGACTAGGC,4.62,5.44,3.33,4.64,2.06,5.23,5.59,5.22,2.61,4.47
CCAGACAGGTGAAAGGTAACTCTGTCTGGTACGC,0.257,1.07,-0.318,0.89,-0.274,3.45,5.57,6.03,4.71,5.8
CGAACCAGGGCATGAGTTGATAGCAAATGCCGAT,-0.0641,-0.00251,-0.295,-0.304,-1.08,0.552,1.15,1.2,-0.166,0.593
TCGAGTAGGTTAGTCGGCGCATTCAGCCAACATA,-0.102,-0.169,-0.745,-0.439,-1.53,0.0972,-0.358,0.362,0.699,0.562
TCTTCTAGGTCAACGATGGTCAGCTAATCTGCTA,4,3.57,0.955,2.54,2.65,4.34,6.09,5.82,5.08,5.64
GCGTCTGGGGCAAAGCAGGTTACCATAAGGTTGG,0.56,0.162,-0.429,0.26,-0.82,1.26,0.532,0.46,-0.355,0.0417
TCTTGTAGATCAAGCAGGTTAAAAAAGCCTGAGT,0.399,0.66,0.0137,0.802,-0.381,1.05,-0.353,1.21,2.5,1.89
AGAATGAGGTTATTAAGAGCAGGGAATTGCGGTC,1.73,1.76,0.247,1.32,0.0744,2.77,1.58,1.87,0.503,1.45
AGAATGAGGTAATTAAGATCAGGGAATTGCGGTC,0.0653,0.204,-0.0232,-0.116,-0.24,0.241,0.544,0.141,-0.00971,-0.0571
CGAACTAGGTCAAGGAAAGTGAATCTCCGCACGC,2.69,1.93,-0.152,1.2,-0.225,4.55,7.18,6.18,3.7,5.66
CCCGAAAGGTCGTGCTCAGGTGAGTATACCAAAC,5.73,4.05,0.438,3.37,0.415,4.94,2.94,3.87,0.899,2.53
ATCTCGAGGTAACAAGTTCAGTGAAAGAGAGGAC,0.617,0.888,0.333,0.61,0.253,1.51,0.717,0.867,-0.0837,0.456
CCTTACGGGTCACTTCAGGTTATAGCATCGGAGT,5.1,7.75,2.3,5.47,0.687,4.36,3.23,3.7,1.22,2.2
CCGAGTAGGTTGTGGGGCATTCAGGCAACGGTGA,-0.145,-0.118,0.0165,0.178,-0.163,0.496,0.169,1.61,-0.549,0.776
ATATGTGGGTTAAGGGTCATTCAGGTTGGTTCGC,5.26,4.74,3.07,4.91,2.59,6.53,11.6,9.82,10.4,11.3
CCTATAAGTTGACCATAAGGGCAACCGAAGCTCG,1.36,0.588,0.467,0.379,0.387,0.93,0.632,0.292,0.0132,-0.0263
TCGAGTAGGTTACGGGCATTCAGAATGGCGTCGA,0.0323,0.894,-0.574,-0.0129,-1.41,1.33,1.14,1.54,0.893,1.06
